Several values for one entry are separate records, joined by “and”; a condition that tells them apart may be missing. Identical values can stand only once. About 83,000 compounds went through this panel and 20% of them were active in at least one assay; those are over-represented in the sample as a whole.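 Assay: single dose, 48 h. Readout: percent growth (0 = no net growth; negative = cell death). Active: <10.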 Activity calls are given as the source filed them.
What follows are compounds tested on OVCAR-3 ovarian (assay: NCI-60 one-dose screen, 48 h (100 = growth as untreated, 0 = no growth, -100 = all killed)). Settings: 10 µM unless noted.
Procedure: Growth inhibition of the OVCAR-3 human tumor cell line is measured as a screen for anti-cancer activity. Cells are grown in 96 well plates and exposed to the test compound for 48 hours. Compounds are tested at a single concentration, which is 10^-5 M for most compounds. The reported endpoint is percent growth (GI% or GIPRCNT), where numbers from 0 - 100% represent growth inhibition, and numbers from -100% - 0 represent cell death. For example, a value of 40 represents 60% growth inhibition. A value of 0 means no net growth occurred over the course of the experiment. A value of -40 indicates 40% of cells at the beginning of the experiment died by the end of the experiment. A value of -100 means all cells are dead at the end of the experiment.
NCI-60 Human Tumor Cell Lines Screen was performed using the standard one-dose NCI protocol, which is described in more detail at https://dtp.cancer.gov/discovery_development/nci-60/default.htm.
Compounds with GIPRCNT values below 10 were considered active. Activity score was based on GIPRCNT using the following formula: […]
Score is 0 for GIPRCNT values of 100 or above, 50 for GIPRCNT values of 0, and 100 for GIPRCNT values of -100.

For `O=C(O)C1CSCN1` (stereo not given), which growth is on record?
The growth was 120% (inactive) and 107% (inactive).

For `CC(NC(=O)CCl)c1ccccc1` (stereo not given), which growth is on record?
The growth was 102% (inactive).

Which growth does the source give for `CCOc1ccc(/C=C\C(=O)O)cc1` here?
Its growth is 117% (inactive).

For `c1ccc2c[n+](Cc3ccc4ccccc4n3)ccc2c1`, which growth is on record?
Its growth is 62.1% (inactive).

With `N#Cc1c(N)nc2c(c(-c3ccc(Cl)cc3)nn2-c2ccccc2)c1C#N` as the compound, how does the growth read?
The growth was 122% [100 µM] (inactive).

With `O=c1[nH]nnc2cc(Cl)ccc12` as the compound, how does the growth read?
Its growth is 100% (inactive) and 123% (inactive).

`O=C(OCc1ccccc1)c1ccccc1` was tested. Which growth did it give?
The growth was 116% (inactive).

With `OCc1ccccc1F` as the compound, how does the growth read?
Its growth is 132% (inactive).

`CC(=O)Nc1cscc1NC(C)=O` was tested. Which growth did it give?
Its growth is 102% (inactive).

With `O=C(O)C(Cc1ccc(OS(=O)(=O)Cc2ccccc2)cc1)NS(=O)(=O)Cc1ccccc1` (stereo not given) as the compound, how does the growth read?
The growth was 111% (inactive) and 109% (inactive).

How did the growth turn out when `CN(C)C(=N)N=C(N)N` was run?
The growth was 118% (inactive) and 113% (inactive).

How did the growth turn out when `NNC(=O)Nc1ccccc1` was run?
Its growth is 105% (inactive).

For `CCCCCc1cc[n+](CC(=O)c2ccccc2)cc1`, which growth is on record?
The growth was 94.9% (inactive) and 105% (inactive).

`O=C1CCC(=O)N1CC1CC2CCC1C2` (stereo not given) was tested. Which growth did it give?
Its growth is 106% (inactive) and 101% (inactive).

How did the growth turn out when `S=c1ccc2ccccc2[nH]1` was run?
Its growth is 114% (inactive) and 107% (inactive).

How did the growth turn out when `OCCSc1ccc(Cl)cc1` was run?
Its growth is 124% (inactive) and 110% (inactive).

Which growth does the source give for `O=C(NC(=O)c1ccc(F)c(Cl)c1)NC1CC1` here?
Its growth is 104% (inactive) and 107% (inactive).

Which growth does the source give for `Cc1cc(=NO)cc(C)n1O` here?
The growth was 104% (inactive).

For `CC1=CC(=O)c2cccc(NC3=NCCO3)c21`, which growth is on record?
The growth was 106% (inactive).

With `CCNC1=CC(=O)c2ncccc2C1=O` as the compound, how does the growth read?
The growth was 1.49% (active).

For `OCCCc1ccccc1`, which growth is on record?
The growth was 109% (inactive).

For `O=COCCCc1ccccc1`, which growth is on record?
The growth was 109% (inactive).

How did the growth turn out when `COc1cc(Cl)ccc1C` was run?
Its growth is 111% (inactive).

`OCc1cccc(F)c1` was tested. Which growth did it give?
The growth was 125% (inactive).

With `O=[N+]([O-])c1ccc(NC2CCCCC2)nc1` as the compound, how does the growth read?
Its growth is 112% (inactive) and 114% (inactive).

For `O=c1[nH]c(=O)c2[nH]c(=O)[nH]c2[nH]1`, which growth is on record?
The growth was 107% (inactive).

For `N#CC1c2ccccc2C=CN1C(=O)c1ccccc1` (stereo not given), which growth is on record?
Its growth is 93.6% (inactive) and 95.9% (inactive).

For `O=[N+]([O-])c1ccc(N/N=C/C2CCCCCC2)c([N+](=O)[O-])c1`, which growth is on record?
Its growth is 99.8% (inactive).

`CC1(CO)CCCC1NCCNC1CCCC1(C)CO` (stereo not given) was tested. Which growth did it give?
The growth was 128% (inactive) and 112% (inactive).

For `C(#CCN1CCOCC1)CCCN1CCOCC1`, which growth is on record?
The growth was 116% (inactive) and 111% (inactive).

For `Nc1ccc(Cl)c(S(=O)(=O)O)c1`, which growth is on record?
Its growth is 101% (inactive).

For `CCCC(=O)Oc1ccc2ccccc2c1`, which growth is on record?
Its growth is 113% (inactive).

How did the growth turn out when `CC(=O)C[n+]1ccccc1Sc1ccc(Cl)cc1` was run?
Its growth is 100% (inactive).

Which growth does the source give for `CC1CCC(=O)N1c1ccc(N)cc1` (stereo not given) here?
Its growth is 108% (inactive).

How did the growth turn out when `CCn1c2ccc(N(C)C)cc2c2cc(N(C)C)ccc21` was run?
Its growth is 5.93% (active).

For `COCCCNC1=C(C#N)C(=O)NC(c2cccs2)S1` (stereo not given), which growth is on record?
The growth was 118% (inactive).

How did the growth turn out when `CCOC(=O)C1=C(C)NC(C)=C(C(=O)OCC)C1` was run?
The growth was 102% (inactive) and 114% (inactive).

With `NC(=O)Cc1nc(O)cc(=O)[nH]1` as the compound, how does the growth read?
The growth was 109% (inactive).

For `Cc1ccc2cccc([N+](=O)[O-])c2n1`, which growth is on record?
The growth was 111% (inactive) and 110% (inactive).

How did the growth turn out when `C/C=C(/C(=O)NC(N)=O)C(C)C` was run?
The growth was 104% (inactive).
